Source: PubChem BioAssay (EPA / NIEHS)
The source made the active and inactive calls. How the source made its calls: active means hit-call score of the fitted dose curve at least 0.9, where 1 is the maximum; inactive means score below 0.9.

Key:
[1] = read-out: Tissue Factor, F3 (gene 2152); experiment: BSK_CASM3C_TissueFactor: BioMAP Diversity Plus: CASM3C Assay for Tissue Factor Biomarker Activity (AID 2283052); conditions: primary human coronary artery smooth muscle cells; actives raise or lower the signal;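 further: cell surface tissue factor protein level read by ELISA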
[2] = read-out: Interferon-gamma inducible Protein 10 (IP10), CXCL10 (gene 3627); experiment: BSK_hDFCGF_IP10: BioMAP Diversity Plus: hDFCGF Assay for Interferon-gamma inducible Protein 10 (IP10) Biomarker Activity (AID 2283053); conditions: primary human foreskin fibroblasts; actives raise or lower the signal
Outline: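 ELISA read-out of IP-10 (CXCL10) from primary human skin fibroblasts, 24 h after compound addition. Gain or loss of signal versus DMSO baseline, bidirectional curve fitting.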

[3] = read-out: Urokinase-type plasminogen activator receptor (uPAR), PLAUR (gene 5329); experiment: BSK_CASM3C_uPAR: BioMAP Diversity Plus: CASM3C Assay for Urokinase-type plasminogen activator receptor (uPAR) Biomarker Activity (AID 2283054); conditions: primary human coronary artery smooth muscle cells; actives raise or lower the signal;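 further: cell-surface uPAR protein level quantified by ELISA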
[4] = read-out: Vascular cell adhesion molecule 1 (VCAM1), VCAM1 (gene 7412); experiment: BSK_CASM3C_VCAM1: BioMAP Diversity Plus: CASM3C Assay for Vascular cell adhesion molecule 1 (VCAM1) Biomarker Activity (AID 2283055); conditions: primary human coronary artery smooth muscle cells; actives raise or lower the signal;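 further: VCAM-1 protein level quantified by ELISA on the cells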
[5] = read-out: Interleukin-8 (IL8), CXCL8 (gene 3576); experiment: BSK_hDFCGF_IL8: BioMAP Diversity Plus: hDFCGF Assay for Interleukin-8 (IL8) Biomarker Activity (AID 2283058); conditions: primary human foreskin fibroblasts; actives raise or lower the signal
Outline: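 IL-8 levels read by ELISA at 24 hours after dosing human skin fibroblast cultures. Parallel SRB staining assessed overt cytotoxicity, and gain or loss of signal was fitted against DMSO control.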

[6] = BSK_hDFCGF_Proliferation: Cell Proliferation Assessment in the BioMAP Diversity Plus: hDFCGF Assay (AID 2283059); conditions: primary human foreskin fibroblasts;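 further: curves fitted for both rise and fall of signal versus DMSO baseline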
Outline: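 Primary human foreskin fibroblasts, sub-confluent; […]; 10% TCA fix, 0.1% SRB stain, A560 total protein. Gain/loss fitted bidirectionally vs DMSO control.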

[7] = read-out: Macrophage colony-stimulating factor (MCSF), CSF1 (gene 1435); experiment: BSK_hDFCGF_MCSF: BioMAP Diversity Plus: hDFCGF Assay for Macrophage colony-stimulating factor (MCSF) Biomarker Activity (AID 2283060); conditions: primary human foreskin fibroblasts; actives raise or lower the signal
Outline: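 M-CSF levels read by ELISA at 24 h post-dosing in human skin fibroblasts. Parallel cultures stained with SRB assessed cytotoxicity at the same time point; response fitted in both directions against the DMSO baseline.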

[8] = BSK_hDFCGF_SRB: Viability Assessment in the BioMAP Diversity Plus: hDFCGF Assay (AID 2283061); conditions: primary human foreskin fibroblasts;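 further: cells exposed to compound for 24 h before the read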
Outline: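 Viability was read as total protein: after 10% TCA fixation, wells were stained with 0.1% sulforhodamine B and read at 560 nm. Primary human foreskin fibroblasts were dosed for 24 h, with bidirectional fitting versus DMSO.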

[9] = read-out: Epidermal growth factor receptor (EGFR), EGFR (gene 1956); experiment: BSK_hDFCGF_EGFR: BioMAP Diversity Plus: hDFCGF Assay for Epidermal growth factor receptor (EGFR) Biomarker Activity (AID 2283057); conditions: primary human foreskin fibroblasts; actives raise or lower the signal
Outline: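 ELISA readout of EGFR on human dermal fibroblasts (primary foreskin cells), 24 h post-dosing; bidirectional curve fit vs DMSO baseline, gain or loss of signal scored.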

[10] = read-out: Collagen III, COL3A1 (gene 1281); experiment: BSK_hDFCGF_CollagenIII: BioMAP Diversity Plus: hDFCGF Assay for Collagen III Biomarker Activity (AID 2283056); conditions: primary human foreskin fibroblasts; actives raise or lower the signal
Outline: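 ELISA readout of Collagen III in human dermal (foreskin) fibroblasts, taken 24 h post-treatment. Gain or loss relative to DMSO vehicle fitted in both directions.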

Measured: AC50

CN1CSC(=S)N(C)C1
inactive: [1] | [3] | [5] | [8]
active: [2] 16 µM | [4] 20 µM | [6] 13.5 µM | [7] 10.6 µM

CCOc1nc(NC)nc(NC(=O)NS(=O)(=O)c2ccccc2C(=O)OC)n1
active: [2] 26.5 µM
not listed: [9] | [10]
inactive: all other assays above

CC(C)OC(=O)Nc1cccc(Cl)c1
not listed: [9] | [10]
inactive: all other assays above

CNC(=O)/C=C(\C)OP(=O)(OC)OC
not listed: [9] | [10]
inactive: all other assays above

CC(C)(C)C(O)C(Oc1ccc(Cl)cc1)n1cncn1 (configuration not stated)
not listed: [6] | [10]
inactive: all other assays above

OCCOc1ccccc1
not listed: [9] | [10]
inactive: all other assays above

Cc1[nH]c(=O)n(C(C)(C)C)c(=O)c1Cl
not listed: [9] | [10]
inactive: all other assays above

CCS(=O)(=O)c1cccnc1S(=O)(=O)NC(=O)Nc1nc(OC)cc(OC)n1
not listed: [9] | [10]
inactive: all other assays above

COC(=O)c1ccccc1S(=O)(=O)NC(=O)N(C)c1nc(C)nc(OC)n1
active: [2] 28.7 µM
not listed: [9] | [10]
inactive: all other assays above

CC(C)(C)C(O)/C(=C\c1ccc(Cl)cc1Cl)n1cncn1 (configuration not stated)
active: [2] 36.5 µM | [6] 29.8 µM | [7] 26.5 µM | [8] 20 µM
inactive: [1] | [3] | [4] | [5]

CCCN(CCC)c1c([N+](=O)[O-])cc(C(F)(F)F)cc1[N+](=O)[O-]
active: [2] 15.2 µM | [6] 29.6 µM | [7] 28.6 µM | [8] 30.9 µM
inactive: [1] | [3] | [4] | [5]

CC1(c2ccc(Oc3ccccc3)cc2)OC(=O)N(Nc2ccccc2)C1=O (configuration not stated)
active: [3] 5.52 µM | [4] 18 µM
not listed: [9] | [10]
inactive: all other assays above

N#Cc1c(Cl)c(Cl)c(Cl)c(C#N)c1Cl
active: [2] 0.148 µM | [3] 5.03 µM | [4] 1.62 µM | [10] 0.148 µM | [5] 1.1 µM | [6] 0.148 µM | [7] 1.11 µM | [8] 0.148 µM

CCC(C)(C)C(=O)OC1=C(c2ccc(Cl)cc2Cl)C(=O)OC12CCCCC2
inactive: [1] | [3] | [4]
active: [2] 10.3 µM | [5] 11 µM | [6] 4.67 µM | [7] 5.55 µM | [8] 11.4 µM
